A short description of assay [1]: NCI Yeast Anticancer Drug Screen. Data for the rad50 strain (AID 155).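 Also: 0% = growth of vehicle-only cultures of the same strain.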 The following applies: S. cerevisiae rad50 strain growth inhibition; at 50.0 µM; active compounds read high. An outline of the steps: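 Growth of the mutant yeast was measured after compound exposure and referenced to vehicle-treated cultures.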
The nature of assay [2]: NCI Yeast Anticancer Drug Screen. Data for the mec2-1 strain (AID 157). The following applies: S. cerevisiae mec2-1 strain, at 50.0 µM, active compounds read high. An outline of the steps: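 Compounds were applied to mec2-1 yeast cells. Their growth was then compared with that of vehicle-treated cultures to give growth inhibition.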
Assay [3] in a line: NCI Yeast Anticancer Drug Screen. Data for the sgs1 mgt1 strain (AID 161).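 Also: 0% = growth of cultures given vehicle only.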 The following applies: S. cerevisiae sgs1 mgt1 strain, at 50.0 µM, active compounds read high. In short, it runs like this: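 Compounds are added to genetically altered yeast, and growth is compared with cultures given vehicle alone to give percent inhibition.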
Assay [4] can be described thus: NCI Yeast Anticancer Drug Screen. Data for the cln2 rad14 strain (AID 165).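 Also: 0% = growth equal to vehicle treated cultures.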 The following applies: S. cerevisiae cln2 rad14 strain, at 50.0 µM, active compounds read high. In short, it runs like this:
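Strain: cln2 rad14 yeast, altered in cell cycle control and DNA damage repair. Read-out: growth inhibition vs vehicle.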

Assay [5] in a line: NCI Yeast Anticancer Drug Screen. Data for the bub3 strain (AID 167). The following applies: S. cerevisiae bub3 mutant strain, at 50.0 µM, active compounds read high. An outline of the steps: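 Whole-cell yeast assay. The mutant strain was incubated with compounds, and growth inhibition was determined by comparison with vehicle-treated cells.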
Assay [6] in a line: NCI Yeast Anticancer Drug Screen. Data for the mlh1 rad18 strain (AID 175). The following applies: S. cerevisiae mlh1 rad18 strain growth inhibition; at 50.0 µM; active compounds read high. In short, it runs like this:
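A repair-deficient yeast strain is exposed to test compound, and growth is scored relative to vehicle-treated controls.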

About 79,000 compounds went through this panel and 15% of them were active in at least one assay; those are over-represented in the sample as a whole. A number with no mark means an inactive call. Active and inactive are the calls of the source. Rule as the data show it: active = growth inhibition above about 70%; inactive = the rest. Where a SMILES comes first, the peptide text is derived from it. The star is where a group is joined. Boc = CC(C)(C)OC(=O)*; OBn = c1ccc(CO*)cc1; Bn = c1ccc(C*)cc1

Take `O=C(NCCO)Nc1ccc2c(c1)OCCOCCOCCOCCO2`: the growth inhibition in assay [1] was -0.95%; in assay [2] it was 4.8%; in assay [3], -2.65%; in assay [4] it was 14.1%; in assay [5], 1.75%; in assay [6], 5.9%.

As for `N#CCc1ccc(/C(C#N)=C2/OC(=N)C(c3ccc(CC#N)cc3)C2=O)cc1` (stereo not given), the growth inhibition in assay [1] is -10.3%; in assay [2], 2.65%; in assay [3], -5.45%; in assay [4] it was -21.6%; in assay [5], -20.7%; in assay [6], -16.4%.

As for `CC(C)CC(NC(=O)C(CCC(=O)OCc1ccccc1)NC(=O)OC(C)(C)C)C(=O)NC(COCc1ccccc1)C(=O)NC(Cc1ccccc1)C(=O)O` (stereo not given) (Boc-E(OBn)LS(Bn)F-OH; configuration not given here), the growth inhibition in assay [1] was -6.65%; in assay [2], -4.8%; in assay [3] it was -8.05%; in assay [4] it was 6%; in assay [5], 13.3%; in assay [6], -10.8%.

As to `CCOC(=O)c1c(C#N)c2cnn(-c3ccccc3)c2n2cccc12`, the growth inhibition was 14.1% in assay [1]; 9.8% in assay [2]; -2.25% in assay [3]; -64.2% in assay [4]; -8.25% in assay [5]; 36.1% in assay [6].

Consider `O=P1(c2ccccc2)OCC2=C(c3ccccc3)CC2=C1c1ccccc1` (stereo not given), for which the growth inhibition in assay [1] is 16.1%; in assay [2], 12.2%; in assay [3] it was 4.7%; in assay [4], 10.1%; in assay [5], -2.05%; in assay [6], 19.9%.

On to `COC(=O)c1ccccc1NC(=O)C1CCCCC1=O` (stereo not given), for which the growth inhibition is 1.55% in assay [1]; -1.2% in assay [2]; -0.1% in assay [3]; -21.5% in assay [4]; 12.3% in assay [5]; 0.6% in assay [6].

Take `CN(C)CC(CN(C)C)C(=O)C(C)(C)C`: the growth inhibition was 9.45% in assay [1]; -1.95% in assay [2]; 22.7% in assay [3]; -7.7% in assay [4]; 7.8% in assay [5]; 13.8% in assay [6].

With `O=c1c(-c2ccccc2)c2oc(c1-c1ccccc1)CS(=O)(=O)CCC2`, the growth inhibition in assay [1] is 21.9%; in assay [2], 20.2%; in assay [3], 16%; in assay [4], 12.3%; in assay [5] it was 8.15%; in assay [6], -2.35%.

As for `Cc1ccc(C(=O)C2CC2c2ccccc2)cc1` (stereo not given), the growth inhibition in assay [1] was 6.05%; in assay [2] it was -1.9%; in assay [3] it was -13.7%; in assay [4], -38%; in assay [5], -0.95%; in assay [6], -7%.

For the molecule `Cc1nc2ccccc2nc1CC(=O)c1ccccc1`, the growth inhibition in assay [1] is 43.3%; in assay [2], 15.3%; in assay [3] it was 48%; in assay [4], 18.5%; in assay [5], 54.4%; in assay [6] it was 43.5%.

Consider `CSC(=S)N/N=C(\c1ccccc1)c1ccccn1`, for which the growth inhibition in assay [1] was 0.3%; in assay [2], 13.2%; in assay [3], 0.85%; in assay [4], 10.4%; in assay [5], 21.2%; in assay [6] it was 5.75%.

Take `O=[N+]([O-])c1ccc(N=Cc2ccc(O)cc2)cc1`: the growth inhibition in assay [1] was -17.9%; in assay [2], -19.2%; in assay [3], -30.2%; in assay [4], -27.3%; in assay [5], -4.35%; in assay [6] it was -67.2%.

In the case of `CC1(C)N=C(N)N=C(N)N1c1cccc(CO)c1`, the growth inhibition is 0.5% in assay [1]; 9.5% in assay [2]; 1.15% in assay [3]; -2.45% in assay [4]; 15.2% in assay [5]; 28.2% in assay [6].

`C=CC(O)C(C)C` (stereo not given): the growth inhibition in assay [1] was 10.7%; in assay [2] it was -8.35%; in assay [3], -2.55%; in assay [4] it was -2.95%; in assay [5] it was -1.55%; in assay [6], 3.1%.

For `COC(=O)c1cc(C)nc(Cl)c1C(=O)O`, the growth inhibition in assay [1] was 1.55%; in assay [2], 4.95%; in assay [3], -2.2%; in assay [4] it was 0%; in assay [5], -2.05%; in assay [6], -5.9%.

As to `COc1c(C)cc(-c2cc(C)c(OC)c(C)c2)cc1C`, the growth inhibition in assay [1] was -3.45%; in assay [2] it was 8.05%; in assay [3] it was 1.7%; in assay [4], 9.4%; in assay [5], -8.8%; in assay [6], -3.55%.

`OCC(O)C(O)C(O)C(O)/C=N\Nc1ccccc1` (stereo not given): the growth inhibition in assay [1] is 43.3%; in assay [2], 67%; in assay [3], 62.8%; in assay [4] it was 34.1%; in assay [5], 81% (active); in assay [6] it was 89.1% (active).

For `COC(c1ccccc1)c1ccccc1`, the growth inhibition in assay [1] was -21.1%; in assay [2] it was 4.9%; in assay [3], 29.5%; in assay [4], -16.4%; in assay [5], 1.75%; in assay [6], -8%.

For `CCC(CC)C(O)(C(=O)O)C(CC)CC`, the growth inhibition in assay [1] is 14.1%; in assay [2], 13.7%; in assay [3], 3.95%; in assay [4], 3.3%; in assay [5], 8.5%; in assay [6], 32.8%.

Turning to `Oc1ccc(CCC2CCNCC2)cc1`, the growth inhibition in assay [1] was 7.75%; in assay [2], 23.4%; in assay [3], 7.7%; in assay [4], -27.2%; in assay [5], -11.1%; in assay [6] it was -30.1%.

For the origin of these results see PubChem BioAssay (NCI).
